Compounds without any hit were thinned out: in the full panel of roughly 79,000, 15% have a hit. A number with no mark means an inactive call. Active and inactive are the calls of the source. No stated cut-off is given here; in the data, active means growth inhibition above about 70%; inactive means the rest.
Assays:
[1] = NCI Yeast Anticancer Drug Screen. Data for the rad52 strain (AID 147);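 further: 0% = growth of vehicle-treated control cultures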; settings: S. cerevisiae rad52 mutant growth inhibition, stronger effect = higher value
Outline: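 Read-out: growth inhibition versus vehicle-treated controls. Cells were a DNA repair-deficient yeast strain treated with compounds.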

[2] = NCI Yeast Anticancer Drug Screen. Data for the wt1 strain (AID 149);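 further: 0% = growth of vehicle-treated wt1 cultures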; settings: S. cerevisiae wt1 strain (SPY 50644) growth inhibition, stronger effect = higher value
Outline: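 Vehicle-normalised growth inhibition; strain wt1; compound exposure.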

[3] = NCI Yeast Anticancer Drug Screen. Data for the rad50EPP+ strain (AID 151);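 further: 0% = growth of vehicle-treated control cultures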; settings: S. cerevisiae rad50 mutant strain, stronger effect = higher value
Outline: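 Growth inhibition read against vehicle controls in rad50EPP+ yeast, a strain altered in DNA damage repair, after compound exposure.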

[4] = NCI Yeast Anticancer Drug Screen. Data for the mgt1 strain (AID 153); settings: S. cerevisiae mgt1 mutant growth inhibition, stronger effect = higher value
Outline: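 mgt1 yeast grown with test compound; read-out is growth inhibition versus vehicle-treated cultures.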

[5] = NCI Yeast Anticancer Drug Screen. Data for the rad50 strain (AID 155);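 further: 0% = growth of vehicle-only cultures of the same strain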; settings: S. cerevisiae rad50 strain growth inhibition, stronger effect = higher value
Outline: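 A DNA repair-deficient yeast mutant serves as the test organism; compound-induced growth inhibition is calculated against vehicle-treated cells.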

[6] = NCI Yeast Anticancer Drug Screen. Data for the mec2-1 strain (AID 157); settings: S. cerevisiae mec2-1 strain, stronger effect = higher value
Outline: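 Yeast mec2-1 mutant treated with compound. Readout: growth inhibition vs vehicle controls.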

[7] = NCI Yeast Anticancer Drug Screen. Data for the rad14 strain (AID 159);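 further: 0% = growth of vehicle-treated control cultures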; settings: S. cerevisiae rad14 strain growth inhibition, stronger effect = higher value
Outline: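 Vehicle-treated cultures served as the baseline for growth inhibition of a DNA repair-mutant yeast strain exposed to each compound.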

[8] = NCI Yeast Anticancer Drug Screen. Data for the sgs1 mgt1 strain (AID 161);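 further: 0% = growth of cultures given vehicle only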; settings: S. cerevisiae sgs1 mgt1 strain, stronger effect = higher value
Outline: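 Inhibition of yeast growth, normalised to vehicle-treated controls, is reported for a strain bearing genetic alterations in DNA damage repair.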

[9] = NCI Yeast Anticancer Drug Screen. Data for the CLN2oe strain (AID 163);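 further: 0% = growth of vehicle-only control cultures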; settings: S. cerevisiae CLN2oe strain, stronger effect = higher value
Outline: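 Read-out: yeast growth inhibition, expressed relative to vehicle-only controls. The strain bears an engineered cell-cycle alteration.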

[10] = NCI Yeast Anticancer Drug Screen. Data for the cln2 rad14 strain (AID 165);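 further: 0% = growth equal to vehicle treated cultures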; settings: S. cerevisiae cln2 rad14 strain, stronger effect = higher value
Outline: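 cln2 rad14 yeast strain; compound exposure; growth inhibition read vs vehicle controls.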

[11] = NCI Yeast Anticancer Drug Screen. Data for the bub3 strain (AID 167); settings: S. cerevisiae bub3 mutant strain, stronger effect = higher value
Outline: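 Inhibition values come from growth of compound-treated mutant yeast normalised to vehicle-treated controls.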

[12] = NCI Yeast Anticancer Drug Screen. Data for the wt2 strain (AID 169);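 further: 0% = growth of vehicle-treated yeast cultures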; settings: S. cerevisiae wt2 strain growth inhibition, stronger effect = higher value
Outline: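 Read-out: growth inhibition versus vehicle-treated control cultures after compound exposure of the yeast strain.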

[13] = NCI Yeast Anticancer Drug Screen. Data for the mlh1 strain (AID 171);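 further: 0% = growth of vehicle-treated control cultures of the same strain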; settings: S. cerevisiae mlh1 strain growth inhibition, stronger effect = higher value
Outline: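 Read-out: growth inhibition versus vehicle controls. Strain: engineered yeast with a defined DNA repair or cell cycle defect, compound-treated.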

[14] = NCI Yeast Anticancer Drug Screen. Data for the sgs1 strain (AID 173);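 further: 0% = growth of vehicle-only control cultures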; settings: S. cerevisiae sgs1 mutant, stronger effect = higher value
Outline: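 Read-out: yeast growth inhibition relative to vehicle controls, following compound exposure of a strain with a defined DNA repair/cell cycle alteration.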

[15] = NCI Yeast Anticancer Drug Screen. Data for the mlh1 rad18 strain (AID 175); settings: S. cerevisiae mlh1 rad18 strain growth inhibition, stronger effect = higher value
Outline: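 Yeast w/ defined DNA-repair lesions; compound exposure; growth vs vehicle controls → % inhibition.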

[16] = NCI Yeast Anticancer Drug Screen. Data for the rad18 strain (AID 177); settings: S. cerevisiae rad18 mutant growth inhibition, stronger effect = higher value
Outline: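 Readout: growth inhibition vs vehicle controls. Cells: genetically altered yeast strain, DNA repair defect.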

[17] = at 5.0 µM (retest, dose inferred, filed as 0.5)
[18] = at 50.0 µM (retest, dose inferred, filed as 5.0)

Structure (SMILES): CSC(=S)Nc1cc(C)ccn1
- growth inhibition ([1]; at 1.2 µM): -5%
- growth inhibition ([1]; at 3.7 µM): 6%
- growth inhibition ([1]; at 11.0 µM): 37%
- growth inhibition ([1]; at 33.0 µM): 38%
- growth inhibition ([1]; at 100.0 µM): 82% (active)
- growth inhibition ([2]; at 1.2 µM): -9%
- growth inhibition ([2]; at 3.7 µM): -3%
- growth inhibition ([2]; at 11.0 µM): 17%
- growth inhibition ([2]; at 33.0 µM): 32%
- growth inhibition ([2]; at 100.0 µM): 79% (active)
- growth inhibition ([3]; at 1.2 µM): -7%
- growth inhibition ([3]; at 3.7 µM): -15%
- growth inhibition ([3]; at 11.0 µM): 29%
- growth inhibition ([3]; at 33.0 µM): 89% (active)
- growth inhibition ([3]; at 100.0 µM): 91% (active)
- growth inhibition ([4]; at 1.2 µM): -34%
- growth inhibition ([4]; at 3.7 µM): -27%
- growth inhibition ([4]; at 11.0 µM): 37%
- growth inhibition ([4]; at 33.0 µM): 23%
- growth inhibition ([4]; at 100.0 µM): 76% (active)
- growth inhibition ([5]; at 1.2 µM): 12%
- growth inhibition ([5]; at 3.7 µM): 15%
- growth inhibition [5, 17]: 60%
- growth inhibition ([5]; at 11.0 µM): 64%
- growth inhibition ([5]; at 33.0 µM): 84% (active)
- growth inhibition [5, 18]: 99% (active)
- growth inhibition ([5]; at 50.0 µM): 84.8% (active)
- growth inhibition ([5]; at 100.0 µM): 92% (active)
- growth inhibition ([6]; at 1.2 µM): -19%
- growth inhibition ([6]; at 3.7 µM): -25%
- growth inhibition [6, 17]: 52%
- growth inhibition ([6]; at 11.0 µM): 39%
- growth inhibition ([6]; at 33.0 µM): 50%
- growth inhibition [6, 18]: 99% (active)
- growth inhibition ([6]; at 50.0 µM): 70.3% (active)
- growth inhibition ([6]; at 100.0 µM): 84% (active)
- growth inhibition ([7]; at 1.2 µM): -26%
- growth inhibition ([7]; at 3.7 µM): -12%
- growth inhibition ([7]; at 11.0 µM): 42%
- growth inhibition ([7]; at 33.0 µM): 24%
- growth inhibition ([7]; at 100.0 µM): 75% (active)
- growth inhibition [8, 17]: -11%
- growth inhibition [8, 18]: 90% (active)
- growth inhibition ([8]; at 50.0 µM): 81.2% (active)
- growth inhibition ([9]; at 1.2 µM): 20%
- growth inhibition ([9]; at 3.7 µM): 3%
- growth inhibition ([9]; at 11.0 µM): 31%
- growth inhibition ([9]; at 33.0 µM): 26%
- growth inhibition ([9]; at 100.0 µM): 74% (active)
- growth inhibition [10, 17]: 39%
- growth inhibition [10, 18]: 86% (active)
- growth inhibition ([10]; at 50.0 µM): 83% (active)
- growth inhibition ([11]; at 1.2 µM): -8%
- growth inhibition ([11]; at 3.7 µM): 50%
- growth inhibition [11, 17]: 8%
- growth inhibition ([11]; at 11.0 µM): 41%
- growth inhibition ([11]; at 33.0 µM): 30%
- growth inhibition [11, 18]: 94% (active)
- growth inhibition ([11]; at 50.0 µM): 86% (active)
- growth inhibition ([11]; at 100.0 µM): 83% (active)
- growth inhibition ([12]; at 1.2 µM): -7%
- growth inhibition ([12]; at 3.7 µM): -13%
- growth inhibition ([12]; at 11.0 µM): 23%
- growth inhibition ([12]; at 33.0 µM): 23%
- growth inhibition ([12]; at 100.0 µM): 70% (active)
- growth inhibition ([13]; at 1.2 µM): 0%
- growth inhibition ([13]; at 3.7 µM): -4%
- growth inhibition ([13]; at 11.0 µM): 54%
- growth inhibition ([13]; at 33.0 µM): 51%
- growth inhibition ([13]; at 100.0 µM): 85% (active)
- growth inhibition ([14]; at 1.2 µM): -11%
- growth inhibition ([14]; at 3.7 µM): -3%
- growth inhibition ([14]; at 11.0 µM): 46%
- growth inhibition ([14]; at 33.0 µM): 52%
- growth inhibition ([14]; at 100.0 µM): 93% (active)
- growth inhibition [15, 17]: 50%
- growth inhibition [15, 18]: 99% (active)
- growth inhibition ([15]; at 50.0 µM): 83.8% (active)
- growth inhibition ([16]; at 1.2 µM): -23%
- growth inhibition ([16]; at 3.7 µM): -29%
- growth inhibition ([16]; at 11.0 µM): 15%
- growth inhibition ([16]; at 33.0 µM): 39%
- growth inhibition ([16]; at 100.0 µM): 75% (active)
